The panel holds about 83,000 compounds, 20% with a hit somewhere; the sample as a whole holds those more often.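 Values shown are percent growth following 48 h exposure of cells in 96-well plates to a single concentration of compound; below 10 was considered active.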 Values without a mark were called inactive. Active and inactive are the calls of the source.
How the values were obtained:
Assay in all cases: NCI-60 one-dose screen, 48 h (100 = growth as untreated, 0 = no growth, -100 = all killed)
Conditions in all cases: 10 µM unless noted
NCI-H23 lung = test system: NCI-H23 lung
NCI-H226 lung = test system: NCI-H226 lung
NCI-H322M lung = test system: NCI-H322M lung
HOP-62 NSCLC = test system: HOP-62 NSCLC
NCI-H460 lung = test system: NCI-H460 lung
HOP-92 NSCLC = test system: HOP-92 NSCLC
NCI-H522 lung = test system: NCI-H522 lung
A549/ATCC NSCLC = test system: A549/ATCC NSCLC
786-0 renal = test system: 786-0 renal
COLO 205 colon = test system: COLO 205 colon

SMILES	growth (NCI-H23 lung)	growth (NCI-H226 lung)	growth (NCI-H322M lung)	growth (HOP-62 NSCLC)	growth (NCI-H460 lung)	growth (HOP-92 NSCLC)	growth (NCI-H522 lung)	growth (A549/ATCC NSCLC)	growth (786-0 renal)	growth (COLO 205 colon)
CC1=CCc2ccccc21	97.6%	95.3%	91.3%	101%	99.8%	82%	90.5%	97.1%	103%	105%
CC(C)=CC/C=C(/C)[C@H]1CC[C@]2(C)[C@@H]1CC[C@@H]1[C@@]3(C)CC/C(=N/O)C(C)(C)[C@@H]3CC[C@]12C	47.5% [100 µM]	59.7% [100 µM]	77.3% [100 µM]	74.2% [100 µM]	40.5% [100 µM]	53.1% [100 µM]	21.3% [100 µM]	54.9% [100 µM]	58.7% [100 µM]	65.8% [100 µM]
CCCCN(CCCC)CC(O)c1ccc(OCc2ccccc2)c2ccccc12 (stereo not given)	61.2%	104%	90%	109%	83.1%	76.6%	23.7%	86.1%	84.6%	87.9%
Nc1ccc(Cl)c([N+](=O)[O-])c1	111%	101%	106%	101%	104%	94%	87.5%	97.7%	107%	107%
CCCCOC(=O)c1cccc([N+](=O)[O-])c1	101%	104%	106%	109%	107%	99.8%	92.7%	107%	112%	115%
COc1ccc2nc3cc(Cl)ccc3c(Nc3ccc(O)c(CN4CCCC4)c3)c2c1	47.3%	97.5%	7.91% (active)	26.9%	-27.4% (active)	31.9%	-40.7% (active)	27.7%	-21.8% (active)	-19.8% (active)
C=C(C)[C@@H]1CC[C@]2(C(=O)NCCCCCCN(CCCN)CCCN)CC[C@]3(C)[C@H](CC[C@@H]4[C@@]5(C)CC[C@H](OCCCN)C(C)(C)[C@@H]5CC[C@]43C)[C@@H]12	77.4% [100 µM]	111% [100 µM]	80.7% [100 µM]	93.2% [100 µM]	-16.2% [100 µM] (active)	76.1% [100 µM]	88.8% [100 µM]	46.2% [100 µM]	61.9% [100 µM]	18.9% [100 µM]
C[N+](C)(C)c1ncnc2[n-]cnc12	57.8%	90.4%	105%	105%	100%	83.2%	68.9%	100%	72.7%	103%
Clc1ccc(/C=N/Nc2nc3ccccc3s2)c(Cl)c1	90.4%	100%	93.4%	87.9%	41.8%	44.6%	97.2%	73.7%	90.7%	88.4%
Cn1cc(-c2nnc(-c3cn(C)c4ncc(Br)cc34)o2)c2ccccc21	90.4%	93%	97.7%	82.5%	98.2%	77.1%	57.3%	87.4%	105%	76%
C=C(C)[C@@H]1CC[C@]2(C)[C@H](CC[C@@H]3[C@@H]([C@@](C)(O)CCC=C(C)C)CC[C@]32C)[C@@]1(C)CCC(=O)O	-5.71% [100 µM] (active)	-41.5% [100 µM] (active)	-6.31% [100 µM] (active)	-61.4% [100 µM] (active)	-34.9% [100 µM] (active)	-49.4% [100 µM] (active)	-13.6% [100 µM] (active)	14.9% [100 µM]	1.09% [100 µM] (active)	-69.5% [100 µM] (active)
C#CCC(C(=O)OCC)C(=O)OCC	100%	98.5%	100%	102%	109%	108%	99.1%	100%	107%	105%
O=C(CCN1CCCCC1)c1ccc(Cl)cc1	110%	94.6%	99.9%	100%	97.8%	83.1%	95.8%	109%	103%	107%
Nc1cc(NN=C(c2ccc(O)cc2)c2ccc(O)cc2)c([N+](=O)[O-])cc1[N+](=O)[O-]	-58.3% (active)	61.8%	110%	-10.2% (active)	-60.1% (active)	60.5%	-82% (active)	-49.6% (active)	-93.9% (active)	-52.8% (active)
CC(C)CSc1ncnc2nc[nH]c12	94.7%	85.2%	103%	95.9%	96.9%	68.8%	88%	103%	93.8%	101%
O=C(Nc1ccc(Cl)c(C(F)(F)F)c1)Nc1ccc(-c2cccnc2)cc1N1CCC(CO)CC1	38.4%	53.4%	54.8%	47.5%	18.5%	34.5%	20.2%	22.2%	15.6%	-26.6% (active)
Cc1cc2c(C(C)C)c(O)c(O)c(C=NCc3ccoc3)c2c(O)c1-c1c(C)cc2c(C(C)C)c(O)c(O)c(C=NCc3ccco3)c2c1O	23.5%	72%	44.5%	53.3%	25.5%	21%	35.4%	26.3%	62.3%	10.6%
C[C@]12CCc3c(ccc4cc(O)ccc34)[C@@H]1CC[C@H]2O	95.7%	91.9%	105%	103%	102%	84.1%	88.3%	108%	104%	108%
CCCCCC1CCCCN1C(=O)OCCCC (stereo not given)	62%	87.5%	103%	122%	99.9%	113%	32%	114%	104%	111%
COc1ccc(/C=C2\N=C(Nc3ccccc3)N(NC(=O)c3ccccn3)C2=O)cc1	101%	98.1%	106%	107%	99.7%	95.8%	90%	99.1%	96.4%	115%
CC(C)c1ccc(C(=O)Nc2nc3ccc(O)cc3s2)cc1	51.4%	66.6%	62.2%	93.1%	3.97% (active)	50%	39.6%	33.5%	0.538% (active)	33%
COc1cc(C)cc2oc3oc(=N)c(C(=O)c4ccccc4)cc3c(=O)c12	108%	103%	98%	106%	105%	94.9%	96.8%	109%	106%	124%
O=C1/C(=C\c2cn(CC(O)CN3CCCCC3)c3ccccc23)c2ccccc2N1c1c(Cl)cccc1Cl (stereo not given)	-47.4% (active)	-73.9% (active)	-90.4% (active)	-91% (active)	-82.7% (active)	-87.4% (active)	-77.5% (active)	-90.4% (active)	-72.6% (active)	-99.1% (active)
CC(C)CCSc1nc(N)nc2nc[nH]c12	104%	96.7%	143%	102%	96.8%	76.4%	79.9%	104%	95.9%	102%
[2H]C1([2H])CCN(C(=O)C2CC2)c2cc(NS(=O)(=O)c3ccc(-c4cccc(C(N)=O)c4)cc3)ccc21	44%	61.1%	64.6%	29.1%	17.3%	33.3%	14%	45.2%	81.8%	37.7%
Nc1nc(SCc2cccc([N+](=O)[O-])c2)c2[nH]cnc2n1	102%	90%	91.2%	94.6%	108%	100%	81.1%	97.2%	98.1%	114%
